Data reported in PubChem BioAssay (NCATS).
Results filed as inconclusive are left out. Calls of active or inactive are those of the source. Calls follow the shape of the dose curve; as a rule, active = well fitted inhibition curve with a large enough effect; inconclusive = small, poorly fitted or top-dose-only effect; inactive = flat fitted curve, though single readings scatter. Square brackets hold non-standard residues; d marks the D form. Peptide text beside a SMILES is read from it. Orn = NCCC[CH](N)C(=O)O

biological target: Luciferin 4-monooxygenase (Photinus pyralis) (UniProt P08659); test: Biochemical firefly luciferase enzyme assay for NPC (AID 624030); also: nearly all actives have a fitted effect of over 70% in size; conditions: purified P. pyralis luciferase, luminescence, 5 min; series mostly up to 58.6 µM
From the text: Charcot-Marie-Tooth-Association [CMTA] National Center for Advancing Translational Sciences [NCATS] Charcot-Marie-Tooth (CMT) disease was first characterized by Jean-Martin Charcot and Pierre Marie in France and, independently, by Howard Henry Tooth in England in 1886. CMT is one of the most common inherited neurological diseases, affecting approximately 1 in 2,500 Americans. […] The most prevalent type of CMT is known as CMT1A and caused by a duplication of the PMP22 gene which leads to over-expression of this protein. PMP22 is a glycosylated intrinsic membrane protein accounting for 2-5% of the myelin protein content, and its over-expression results in demyelination and subsequently axonal loss. A pair of cellular transcription-based assays was developed in the S16 rat Schwann cell lines (Hai, M., et al., 2002) stably transfected with orthogonal reporters - firefly luciferase (Fluc) and beta-lactamase (beta-Lac) - whose expression is driven by an intronic regulatory element of the PMP22 gene (Jones, E.A., et al., 2011) to recapitulate endogenous expression of PMP22. A comprehensive library of approved drugs, the NCGC Pharmaceutical Collection (Huang, R., et al., 2011), was screened in the cross-validating platform of the orthogonal reporter assays to identify drug modulators inhibitory towards PMP22 expression. A set of counter-screens was devised to address non-specific activity of the library. An ATP-dependent CellTiter-Glo assay (developed by Promega Corp) was utilized to control cell viability. In addition, biochemical Fluc enzyme assay was performed to assess direct inhibition of the Fluc enzymatic activity. References Hai, M., Muja, N., DeVries, G.H., Quarles, R.H. and Patel, P.I. Comparative analysis of Schwann cell lines as model systems for myelin gene transcription studies. J Neurosci Res, 2002. 69(4): pp 497-508 Huang, R., Southall, N., Wang, Y., Yasgar A., Shinn P., Jadhav, A. , Nguyen, D.-T. and Austin, C.P., The NCGC pharmaceutical collection: a comprehensive resource of clinically approved drugs enabling repurposing and chemical genomics. Sci Transl Med, 2011. 3(80): p. 80ps16.
Compounds were transferred to the plates in 23nl, and one microliter/well luciferase enzyme-buffer solution (10 nM P. pyralis luciferase and 50 mM Tris Acetate final concentrations) was dispensed yielding a final reaction volume of […]. Luciferase luminescence was measured by a ViewLux plate reader within 5 minutes of enzyme-buffer addition. The % activity was determined by normalizing to the average readings of PTC124 (a positive control) relative to DMSO (0% Activity). The concentration-effect curves were then classified based on curve quality (r2), response magnitude and degree of measured activity.
Potency is read from the fitted curve at half-maximal effect.

Chain of Luciferin 4-monooxygenase (Photinus pyralis) (P08659 whole entry, looked up): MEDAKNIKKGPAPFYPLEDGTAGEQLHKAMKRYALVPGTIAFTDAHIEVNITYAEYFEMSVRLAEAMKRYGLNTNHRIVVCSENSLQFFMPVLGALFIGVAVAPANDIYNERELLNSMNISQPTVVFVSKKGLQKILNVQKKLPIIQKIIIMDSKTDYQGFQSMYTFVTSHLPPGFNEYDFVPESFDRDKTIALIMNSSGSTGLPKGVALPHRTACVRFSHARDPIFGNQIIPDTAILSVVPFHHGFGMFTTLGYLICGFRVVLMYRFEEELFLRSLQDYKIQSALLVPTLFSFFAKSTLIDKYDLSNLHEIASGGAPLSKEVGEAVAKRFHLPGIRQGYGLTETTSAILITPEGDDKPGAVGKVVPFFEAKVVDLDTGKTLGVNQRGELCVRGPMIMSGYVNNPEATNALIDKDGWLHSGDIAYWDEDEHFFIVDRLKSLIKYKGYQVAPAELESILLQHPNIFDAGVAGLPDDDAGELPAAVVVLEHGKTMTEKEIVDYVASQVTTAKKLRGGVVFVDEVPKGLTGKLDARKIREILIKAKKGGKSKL

Potency, inactive:
CNCC(=O)NC(CCCN=C(N)N)C(=O)NC(C(=O)NC(Cc1ccc(O)cc1)C(=O)NC(C(=O)NC(Cc1cnc[nH]1)C(=O)N1CCCC1C(=O)NC(C)C(=O)O)C(C)C)C(C)C (stereo not given)
C/C(=C(/CCOC(=O)c1ccccc1)SS/C(CCOC(=O)c1ccccc1)=C(\C)N(C=O)Cc1cnc(C)nc1N)N(C=O)Cc1cnc(C)nc1N
CC(=O)O[C@H]1C[C@@H]2CC[C@@H]3[C@H](CC[C@]4(C)[C@H](OC(C)=O)[C@@H](N5CC[N+](C)(C)CC5)C[C@@H]34)[C@@]2(C)C[C@@H]1N1CC[N+](C)(C)CC1
CC(C)C[C@@H](NC(=O)[C@@H](COC(C)(C)C)NC(=O)[C@H](Cc1ccc(O)cc1)NC(=O)[C@@H](CO)NC(=O)[C@@H](Cc1c[nH]c2ccccc12)NC(=O)[C@@H](Cc1cnc[nH]1)NC(=O)[C@@H]1CCC(=O)N1)C(=O)N[C@H](CCCN=C(N)N)C(=O)N1CCC[C@H]1C(=O)NNC(N)=O
CC[C@H](c1ccccc1)c1noc(CCN(CC)CC)n1
CCN(CC)CCOc1ccc(/C(=C(/Cl)c2ccccc2)c2ccccc2)cc1
C/C=C(/CC[C@@H](C)[C@H]1CCC2C3=CC[C@H]4[C@H](C)[C@@H](O)CC[C@]4(C)C3CC[C@@]21C)C(C)C (stereo not given in full)
COC1=C(C(=O)O)N2C(=O)[C@@H](NC(=O)C(N)C3C=CCC=C3)[C@H]2SC1 (stereo not given in full)
C=C1C[C@@H]2[C@H]3CCC4=CC(=O)C=C[C@]4(C)[C@@]3(F)[C@@H](O)C[C@]2(C)[C@]1(O)C(=O)COC(C)=O
COc1ccc(CCNC[C@H](O)COc2cccc(C)c2)cc1OC
CSCCC(NC(=O)[C@H](Cc1c[nH]c2ccccc12)NC(=O)CNC(=O)[C@H](CCSC)NC(=O)[C@H](Cc1ccc(OS(=O)(=O)O)cc1)NC(=O)[C@@H](N)CC(=O)O)C(=O)N[C@@H](CC(=O)O)C(=O)N[C@@H](Cc1ccccc1)C(N)=O (stereo not given in full)
C[N+](C)(C)CCOP(=O)(O)OP(=O)([O-])OCC1OC(n2ccc(N)nc2=O)[C@H](O)[C@@H]1O (stereo not given in full)
CC(=O)OCC(=O)C1(O)CCC2C3CCC4=CC(=O)CCC4(C)C3C(O)CC21C (stereo not given)
CC(C)C[C@H](NC(=O)[C@@H](Cc1c[nH]c2ccccc12)NC(=O)[C@@H](Cc1ccc(O)cc1)NC(=O)[C@@H](CO)NC(=O)[C@@H](Cc1c[nH]c2ccccc12)NC(=O)C(Cc1cnc[nH]1)NC(=O)C1CCC(=O)N1)C(=O)N[C@@H](CCCN=C(N)N)C(=O)N1CCC[C@@H]1C(=O)NCC(N)=O (stereo not given in full)
CCC[C@]1(CCc2ccccc2)CC(O)=C([C@H](CC)c2cccc(NS(=O)(=O)c3ccc(C(F)(F)F)cn3)c2)C(=O)O1
Fc1ccc(C2CCNCC2COc2ccc3c(c2)OCO3)cc1 (stereo not given)
COC(=O)C1=C(C)NC(C)=C(C(=O)O[C@H]2CCN(Cc3ccccc3)C2)C1c1cccc([N+](=O)[O-])c1 (stereo not given in full)
CC#CCC(C)[C@H](O)/C=C/C1[C@H](O)C[C@@H]2C/C(=C\CCCC(=O)O)C[C@H]12 (stereo not given in full)
CC(C)CC1NC(=O)C(CCCN)NC(=O)C(C(C)C)NC(=O)C2CCCN2C(=O)C(Cc2ccccc2)NC(=O)C(CC(C)C)NC(=O)C(CCCN)NC(=O)C(C(C)C)NC(=O)C2CCCN2C(=O)C(Cc2ccccc2)NC1=O (stereo not given) (cyclo(FPV[Orn]LFPV[Orn]L); configuration not given here)
O=C1C=C(CO)OCC1=O
CC#CC[C@@H](C)[C@@H](O)/C=C/[C@H]1[C@H]2c3cccc(CCCC(=O)O)c3O[C@H]2C[C@@H]1O
CCC(=O)OC1CCC2C3CCc4cc(O)ccc4C3CCC12C (stereo not given)
CCOC(=O)CCC(=O)OC1C(OC2C(C)C(OC3CC(C)(OC)C(O)C(C)O3)C(C)C(=O)OC(CC)C(C)(O)C(O)C(C)C(=O)C(C)CC2(C)O)OC(C)CC1N(C)C (stereo not given)
OCC1(O)OC[C@@H](O)[C@H](O)[C@@H]1O (stereo not given in full)
CC(=O)C[C@H]1[C@H](O[C@H]2[C@H](OC(C)C(=O)N[C@@H](C)C(=O)N[C@H](CCC(=O)N[C@@H](CCCCN)C(=O)N[C@H](C)C(=O)O)C(N)=O)[C@@H](NC(=O)O)C(O)O[C@@H]2CO)O[C@H](CO)[C@@H](O)[C@@H]1O (stereo not given in full)
C[N+]1(C)CCC(OC(=O)CC(O)(c2ccccc2)C2CCCC2)C1 (stereo not given)
CCN1CCN(C(=O)N[C@H](C(=O)N[C@@H]2C(=O)N3[C@@H](C(=O)O)C(C)(C)S[C@@H]23)c2ccccc2)C(=O)C1=O
CCCCCCC(O)C/C=C\CCCCCCCC(=O)O (stereo not given)
CO[C@@H]1[C@@H]([C@H](C)[C@@H]2O[C@@]3(CC[C@@](C)([C@H]4CC[C@@](C)([C@H]5O[C@H]([C@H]6O[C@](C)(O)[C@H](C)C[C@@H]6C)C[C@H]5O[C@H]5C[C@@H](OC)[C@H](OC)[C@@H](C)O5)O4)O3)C[C@@H](O)[C@@H]2C)O[C@@](O)(CC(=O)O)[C@H](C)[C@H]1OC
CC(C)(S)C(=O)NC(CS)C(=O)O (stereo not given)
C(=C1NCCN1)c1cccc2ccccc12
CC(=O)O[C@H](C)OC(=O)[C@@H](C)c1ccc(-c2ccccc2)c(F)c1
CCCC(=O)O[C@]1(C(=O)COC(=O)CC)CC[C@@H]2[C@@H]3CCC4=CC(=O)CC[C@]4(C)[C@H]3[C@@H](O)C[C@@]21C
CCC(Oc1ccccc1)C(=O)NC1C(=O)N2C1SC(C)(C)C2C(=O)O (stereo not given)
CC(C)N(Cc1ccccc1)C(C)C (tested in a mixture with another compound)
CCC(=O)Oc1ccc2c(c1)CCC1C2CC[C@]2(C)C(OC(=O)CC)CCC12 (stereo not given in full)
CCCN(CC)[C@@H](CC)C(=O)Nc1c(C)cccc1C
CC(N)C(=O)NCC(=O)NC1CSSCC(C(=O)O)NC(=O)C(CO)NC(=O)C(C(C)O)NC(=O)C(Cc2ccccc2)NC(=O)C(C(C)O)NC(=O)C(CCCCN)NC(=O)C(Cc2c[nH]c3ccccc23)NC(=O)C(Cc2ccccc2)NC(=O)C(Cc2ccccc2)NC(=O)C(CC(N)=O)NC(=O)C(CCCCN)NC1=O (stereo not given)
CCO[C@@H](Cc1ccc(OCCc2ccc(OS(C)(=O)=O)cc2)cc1)C(=O)O

Potency, active:
COc1ccc(-c2nc3ccc(C4=C(C)CC(=O)NN4)cc3[nH]2)cc1 12.8 µM
